# Test results published in PubChem BioAssay.
# “And” between values parts separate entries of the source, which are not always exact repeats. Identical values can stand only once. Inconclusive results are not listed. The source holds several records for some structures; these can differ, active in one and inactive in another. The source made the active and inactive calls.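 The calls were made as follows, unless noted: active = normalized viability below 100% at a tested concentration; inactive = the rest.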
# Assays:
# [1] = growth inhibition of DIPG glioma cells, dose response, cell-based, SU-DIPG-XVII, MIPE5.0, CellTiter-Glo, qHTS (AID 1347060; cut-off not given, nearly all actives have AC50 up to about 26 µM;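 also: cells exposed to compound for 48 hours before viability readout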); details: SU-DIPG-XVII viability, CellTiter-Glo ATP luminescence
# [2] = growth inhibition of DIPG glioma cells, dose response, cell-based, SU-DIPG-XIII, MIPE4.0, CellTiter-Glo, qHTS (AID 1347061; cut-off not given, nearly all actives have AC50 up to about 37 µM;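 also: cells exposed to compound for 48 hours before readout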); details: SU-DIPG-XIII viability, CellTiter-Glo ATP luminescence
# [3] = growth inhibition of DIPG glioma cells, dose response, cell-based, JHH-DIPG-1, MIPE4.0, CellTiter-Glo, qHTS (AID 1347062; cut-off not given, nearly all actives have AC50 up to about 27 µM;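 also: cells exposed to compound for two days before readout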); details: JHH-DIPG-1 viability, CellTiter-Glo ATP luminescence
# [4] = growth inhibition of DIPG glioma cells, dose response, cell-based, SU-DIPG-IV, MIPE4.0, CellTiter-Glo, qHTS (AID 1347063; cut-off not given, nearly all actives have AC50 up to about 30 µM;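 also: compound exposure lasted 48 hours before the viability readout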); details: SU-DIPG-IV viability, CellTiter-Glo ATP luminescence
# [5] = growth inhibition of DIPG glioma cells, dose response, cell-based, SU-DIPG-XIII, MIPE5.0, CellTiter-Glo, qHTS (AID 1347064; cut-off not given, nearly all actives have AC50 up to about 23 µM;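 also: cells exposed to compound for 48 hours before the viability read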); details: SU-DIPG-XIII viability, CellTiter-Glo ATP luminescence
# [6] = viability loss in pontine glioma line – cell-based, SU-DIPG-XXV, MIPE5.0, CellTiter-Glo, qHTS, dose response (AID 1347065; cut-off not given, nearly all actives have AC50 up to about 26 µM;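 also: cells exposed to compound for 48 hours before ATP readout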); details: CellTiter-Glo ATP luminescence
# [7] = SU-DIPG-VI glioma cell viability, MIPE4.0 library, CellTiter-Glo luminescence, qHTS (AID 1347066; cut-off not given, nearly all actives have AC50 up to about 30 µM;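 also: cells exposed to compound for 48 hours before readout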); details: CellTiter-Glo ATP luminescence
# [8] = JHH-DIPG-1 glioma cell viability, MIPE5.0 library, CellTiter-Glo luminescence, qHTS (AID 1347067; cut-off not given, nearly all actives have AC50 up to about 26 µM;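 also: cells exposed to compound for 48 hours before readout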); details: JHH-DIPG-1 glioma viability, CellTiter-Glo ATP luminescence
# [9] = sensitizers of A549 cells to miR-34 induction, primary screen, imaging, A549 dox-inducible miR-34, nuclei and caspase counts (AID 1347080;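 active = compounds whose cell count with miR-34 switched on is under 0.7 times the count with it off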); details: A549 miR-34 inducible, Hoechst nuclei count, 48 h
# [10] = modifiers of HSF1 nuclear foci, imaging, Selleck Cancer Library (AID 1347162; in the data active = plate-normalised HSF1 focus index below about 0.46); details: human cells, at 10 µM; SSMD: measured here: HSF1 foci SSMD mean; cell count: measured here: cell number; plate-normalised HSF1 focus index: stronger effect = lower value
# [11] = survival rescue of mitochondrial mutant cells in low glucose, primary screen, MELAS cybrids, Rieske KO mouse fibroblasts, CellTiter-Glo (AID 1508586;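 active = mean z-score across replicates of 1.96 or higher in either the MELAS or the Rieske mutant cell line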;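 also: z relative to plate mean and SD of compound and empty wells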)
# [12] = ovarian cancer cell viability with rucaparib, profiling panel, oncology-focused library, rucaparib conditional (AID 1508598); details: patient-derived ovarian cancer cells, CellTiter-Glo viability, 144 h, stronger effect = lower value
# [13] = LFS_MB_P medulloblastoma growth inhibition, cell-based, chromothripsis tumors, cisplatin or BGB combos (AID 1671449; in the data active = inhibition above about 80%;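 also: cells exposed for 96 hours; 0% = vehicle DMSO and 100% = killing by high DMSO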); details: LFS_MB_P medulloblastoma cells
# [14] = HDN33 neuroblastoma growth inhibition, cell-based, chromothripsis tumors, cisplatin or BGB combos (AID 1671450; in the data active = inhibition above about 80%;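 also: cells exposed to compound for four days; 0% = vehicle DMSO and 100% = cell killing by high DMSO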); details: HDN33 neuroblastoma cells, stronger effect = higher value
# [15] = ICB984 medulloblastoma cell growth inhibition, synergistic combos for chromothripsis tumors, cisplatin or BGB combos (AID 1671451; call rule not given here;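 also: cells exposed for 96 hours before readout; 0% = vehicle DMSO and 100% = killing by high DMSO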); details: ICB984 medulloblastoma cells, drug combinations, stronger effect = higher value
# [16] = HTB85 osteosarcoma cell growth inhibition, synergistic combos for chromothripsis tumors, BGB or cisplatin IC20 combos (AID 1671453; in the data active = inhibition above about 80%;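 also: cells exposed for 96 hours before readout; 0% = vehicle DMSO and 100% = high DMSO killing control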); details: HTB85 osteosarcoma cells, drug combinations, stronger effect = higher value
# [17] = MDA-MB-436 breast carcinoma cell growth inhibition, synergistic combos for chromothripsis tumors, BGB or cisplatin combos (AID 1671458; call rule not given here;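 also: cells exposed for 96 hours; 0% = vehicle DMSO and 100% = killing by high DMSO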); details: MDA-MB-436 breast carcinoma growth inhibition, drug combinations, stronger effect = higher value
# [18] = growth inhibition of BT084 medulloblastoma cells, cell-based, ICGC_MB145, cisplatin and BGB IC40 combos (AID 1671461; in the data active = inhibition above about 80%;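 also: cells exposed to drugs for 96 hours; 0% = vehicle DMSO and 100% = high DMSO full killing control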); details: drug combinations, stronger effect = higher value
# [19] = growth inhibition of RCMB18 medulloblastoma cells, cell-based, cisplatin and BGB IC40 combos (AID 1671462; in the data active = inhibition above about 80%;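 also: cells exposed to compound for four days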); details: stronger effect = higher value
# [20] = SU-DIPG-XXV glioma cell viability, MIPE5.0 library, qHTS (AID 1347068; cut-off not given, nearly all actives have IC50 up to about 30 µM;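 also: cells exposed to compound for 48 hours before viability readout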)
compound,measurement,setting,value
C#Cc1cccc(Nc2ncnc3cc(OC)c(OCCCCCCC(=O)NO)cc23)c1,AC50,[1],0.742 µM (active)
same,AC50,[2],0.398 µM (active)
same,AC50,[3],0.148 µM (active)
same,AC50,[4],0.418 µM (active)
same,AC50,[5],0.661 µM (active)
same,AC50,[6],0.417 µM (active)
same,AC50,[7],0.0743 µM (active)
same,AC50,[8],0.833 µM (active)
same,fold change,"[9]; stronger effect = lower value, cell number ratio, induced over uninduced",0.901 (inactive)
same,fold change,[9]; measured here: relative caspase fold change +Dox/-Dox,0.807
same,cell count,"[9]; measured here: total cells with miR-34 induction, stronger effect = lower value",1090
same,cell count,[9]; measured here: total cells without miR-34 induction,1210
same,SSMD,[10],-4.22
same,cell count,[10],7310
same,plate-normalised HSF1 focus index,[10],0.849 (inactive)
same,z-score,"[11]; MELAS cybrid survival, CellTiter-Glo 48 h, stronger effect = higher value",1.07 (inactive)
same,z-score,"[11]; Rieske KO mouse fibroblast survival, CellTiter-Glo 72 h",1.33
same,viability,"[12]; at 0.000305 µM, OCI-C5x cells, with rucaparib 10 µM, 100% = cells with rucaparib alone",114% (inactive)
same,viability,"[12]; at 0.000305 µM, OCI-C5x cells, without rucaparib",114% (inactive)
same,viability,"[12]; at 0.000305 µM, OCI-P5x cells, with rucaparib 20 µM, 100% = cells with rucaparib alone",108% (inactive)
same,viability,"[12]; at 0.000305 µM, OCI-P5x cells, without rucaparib",96.4% (active)
same,viability,"[12]; at 0.00122 µM, OCI-C5x cells, with rucaparib 10 µM, 100% = cells with rucaparib alone",111% (inactive)
same,viability,"[12]; at 0.00122 µM, OCI-C5x cells, without rucaparib",113% (inactive)
same,viability,"[12]; at 0.00122 µM, OCI-P5x cells, with rucaparib 20 µM, 100% = cells with rucaparib alone",104% (inactive)
same,viability,"[12]; at 0.00122 µM, OCI-P5x cells, without rucaparib",98.8% (active)
same,viability,"[12]; at 0.00488 µM, OCI-C5x cells, with rucaparib 10 µM, 100% = cells with rucaparib alone",118% (inactive)
same,viability,"[12]; at 0.00488 µM, OCI-C5x cells, without rucaparib",106% (inactive)
same,viability,"[12]; at 0.00488 µM, OCI-P5x cells, with rucaparib 20 µM, 100% = cells with rucaparib alone",113% (inactive)
same,viability,"[12]; at 0.00488 µM, OCI-P5x cells, without rucaparib",111% (inactive)
same,viability,"[12]; at 0.0195 µM, OCI-C5x cells, with rucaparib 10 µM, 100% = cells with rucaparib alone",112% (inactive)
same,viability,"[12]; at 0.0195 µM, OCI-C5x cells, without rucaparib",112% (inactive)
same,viability,"[12]; at 0.0195 µM, OCI-P5x cells, with rucaparib 20 µM, 100% = cells with rucaparib alone",110% (inactive)
same,viability,"[12]; at 0.0195 µM, OCI-P5x cells, without rucaparib",109% (inactive)
same,viability,"[12]; at 0.0781 µM, OCI-C5x cells, with rucaparib 10 µM, 100% = cells with rucaparib alone",113% (inactive)
same,viability,"[12]; at 0.0781 µM, OCI-C5x cells, without rucaparib",113% (inactive)
same,viability,"[12]; at 0.0781 µM, OCI-P5x cells, with rucaparib 20 µM, 100% = cells with rucaparib alone",107% (inactive)
same,viability,"[12]; at 0.0781 µM, OCI-P5x cells, without rucaparib",108% (inactive)
same,viability,"[12]; at 0.313 µM, OCI-C5x cells, with rucaparib 10 µM, 100% = cells with rucaparib alone",87.3% (active)
same,viability,"[12]; at 0.313 µM, OCI-C5x cells, without rucaparib",85.9% (active)
same,viability,"[12]; at 0.313 µM, OCI-P5x cells, with rucaparib 20 µM, 100% = cells with rucaparib alone",91.1% (active)
same,viability,"[12]; at 0.313 µM, OCI-P5x cells, without rucaparib",98.9% (active)
same,viability,"[12]; at 1.25 µM, OCI-C5x cells, with rucaparib 10 µM, 100% = cells with rucaparib alone",10.5% (active)
same,viability,"[12]; at 1.25 µM, OCI-C5x cells, without rucaparib",39.1% (active)
same,viability,"[12]; at 1.25 µM, OCI-P5x cells, with rucaparib 20 µM, 100% = cells with rucaparib alone",3.13% (active)
same,viability,"[12]; at 1.25 µM, OCI-P5x cells, without rucaparib",21.8% (active)
same,viability,"[12]; at 5 µM, OCI-C5x cells, with rucaparib 10 µM, 100% = cells with rucaparib alone",5.56% (active)
same,viability,"[12]; at 5 µM, OCI-C5x cells, without rucaparib",5.78% (active)
same,viability,"[12]; at 5 µM, OCI-P5x cells, with rucaparib 20 µM, 100% = cells with rucaparib alone",1.22% (active)
same,viability,"[12]; at 5 µM, OCI-P5x cells, without rucaparib",1.21% (active)
same,inhibition,"[13]; at 0.5 µM, stronger effect = higher value",17.8% (inactive) and 78.4% (inactive)
same,inhibition,"[13]; measured here: combination with BGB IC20, at 0.005 µM",-22.9% and -21.6%
same,inhibition,"[13]; measured here: combination with BGB IC40, at 0.005 µM",-38.4% and -30.8%
same,inhibition,"[13]; measured here: combination with BGB IC40, at 0.05 µM",-32.8% and -22.5%
same,inhibition,"[13]; measured here: combination with cisplatin, at 0.5 µM, stronger effect = higher value",83.8% and 104%
same,inhibition,"[13]; measured here: combination with cisplatin, at 5 µM, stronger effect = higher value",112% and 113%
same,inhibition,"[14]; BGB combo, at 5 µM",99.5% and 95.1%
same,inhibition,[14]; at 0.5 µM,-1.62% (inactive) and 3.24% (inactive)
same,inhibition,"[14]; cisplatin combo, at 5 µM",99.9% and 94.2%
same,inhibition,"[14]; measured here: with BGB IC20 combination, at 0.5 µM",-9.96% and -0.599%
same,inhibition,"[14]; measured here: with cisplatin IC20 combination, at 0.5 µM",6.06% and 12.1%
same,inhibition,"[14]; single agent, at 5 µM",99.8% and 96.9%
same,inhibition,"[15]; BGB IC20 combo, at 0.005 µM",68.4% and 23%
same,inhibition,"[15]; BGB IC40 combo, at 0.005 µM",78.3% and 29.4%
same,inhibition,"[15]; BGB IC40 combo, at 0.05 µM",98% and 101%
same,inhibition,[15]; at 0.5 µM,-18.6% (inactive) and -24.1% (inactive)
same,inhibition,"[15]; cisplatin combo, at 0.05 µM",97.9% and 101%
same,inhibition,"[15]; cisplatin combo, at 0.5 µM",-22% and -24.1%
same,inhibition,"[15]; cisplatin combo, at 5 µM",-70.9% and -33.8%
same,inhibition,"[15]; measured here: 5 uM single agent, at 5 µM",-13.9% and -10.2%
same,inhibition,[16]; at 0.5 µM,11.7% (inactive) and 4.4% (inactive)
same,inhibition,"[16]; measured here: with BGB IC20, at 0.5 µM",-2.94% and -22.5%
same,inhibition,"[16]; measured here: with BGB IC20, at 5 µM",99.7% and 73%
same,inhibition,"[16]; measured here: with cisplatin IC20, at 0.5 µM",26% and 9.91%
same,inhibition,"[16]; measured here: with cisplatin IC20, at 5 µM",67.6% and 94.8%
same,inhibition,"[16]; single agent, at 5 µM",99.9% and 74.9%
same,inhibition,[17]; at 0.5 µM,-4.99% (inactive) and -13.2% (inactive)
same,inhibition,"[17]; measured here: BGB combination, at 0.5 µM",-10.9% and -11.9%
same,inhibition,"[17]; measured here: BGB combination, at 5 µM",61.3% and 55.7%
same,inhibition,"[17]; measured here: cisplatin combination, at 0.5 µM",-18.9% and -27.4%
same,inhibition,"[17]; measured here: cisplatin combination, at 5 µM",74.5% and 60.7%
same,inhibition,[18]; at 0.5 µM,82% (active) and 58.2% (inactive)
same,inhibition,"[18]; cisplatin combination, at 0.5 µM",99.1% and 87.2%
same,inhibition,"[18]; cisplatin combination, at 5 µM",103% and 101%
same,inhibition,"[18]; measured here: BGB IC40 combination 0.05 uM, at 0.05 µM",-29.2% and 20%
same,inhibition,"[18]; single agent, at 5 µM",106% and 108%
same,inhibition,[19]; at 0.5 µM,69.7% (inactive) and 45.9% (inactive)
same,inhibition,"[19]; cisplatin combo, at 5 µM",96.3%
same,inhibition,"[19]; measured here: BGB IC40 combination, at 0.05 µM",-10.5% and -3.2%
same,inhibition,"[19]; measured here: combination with cisplatin, at 0.5 µM",82.3% and 57.4%
same,inhibition,"[19]; single agent, at 5 µM",89.6% and 92.4%
COc1cc2ncnc(Nc3ccc(F)c(Cl)c3)c2cc1NC(=O)/C=C/CN1CCCCC1,AC50,[1],14.8 µM (active)
same,outcome,[2],inactive
same,AC50,[3],18.7 µM (active)
same,AC50,[4],20.9 µM (active)
same,AC50,[5],18.6 µM (active)
same,AC50,[6],9.34 µM (active)
same,AC50,[7],20.9 µM (active)
same,IC50,[20],10.5 µM (active)
same,SSMD,[10],1.69
same,cell count,[10],6970
same,plate-normalised HSF1 focus index,[10],1.09 (inactive)
